p53 reactivation – re-activators of mutant p53 | H1299 p53-A138V BP100-luciferase reporter, luminescence, 24 h | Potency, µM (titrated, usually from 92.2 µM), hits mostly activators | actives 0.063% (n = 320,000) | AID 504706; further: nearly all actives have a fitted effect of over 45% in size
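p53-null H1299 cells stably carrying temperature-sensitive p53-A138V and a BP100-luciferase reporter were pinned with compounds (4-point, 1:5 series) and held 24 hrs at 37 deg C. Luminescence was read 10 min after detection reagent.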
VP16 counter – counter-screen for ROR gamma inhibitors: Gal4-VP16 reporter; Drosophila S2 Gal4-VP16 UAS-luciferase, luminescence, 20 h; Potency, µM (series often up to 53.6 µM), most hits filed as inhibitors; actives 3.5% (n = 310,000);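 further: Gal4-VP16 expression switched on by copper sulfate through the metallothionein promoter; nearly all actives have a fitted effect of over 50% in size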
ELG1 DNA repair – blocks ELG1-dependent DNA repair in HEK293T cells. AID 504467. actives 2.3% (n = 330,000). HEK293T ELG1-luciferase reporter, luminescence, 16 h; DNA damage induced by 5-fluorouridine. Potency, µM (series often up to 46.1 µM), hits mostly inhibitors; further: nearly all actives have a fitted effect of over 55% in size
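5-Fluorouridine DNA damage + compound/DMSO, 2,000 cells/well, 16 h, 37 °C/5% CO2. ONE-Glo, 30 min RT, luminescence. Readout = decrease in reporter signal.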
BRCA1 expr up – activators of BRCA1 expression. MCF7-BRCA1-FFLuc reporter, luminescence, 48 h; response scale: scaled: vehicle 0%, 10 µM genistein 100%. actives 1.1% (n = 380,000). Potency, µM (highest dose often 46.1 µM), usual class: activators. AID 624202; further: nearly all actives have a fitted effect of over 80% in size
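Cells: MCF7-BRCA1-FFLuc, 2000/well. Exposure: 48 h, 37 °C, 5% CO2. Read: luminescence, 15 min post-substrate. Controls: genistein 10 microM (maximal activation), DMSO (neutral).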
RORgamma inh – ROR gamma (mouse) transcription inhibition. Drosophila S2 Gal4-RORgamma UAS-luciferase reporter, 20 h. Potency, µM (doses to about 53.6 µM), actives largely listed as inhibitors. actives 5.4% (n = 310,000). AID 2551; further: nearly all actives have a fitted effect of over 60% in size
Target sequence (P51450 whole entry, looked up, the tested form may be a part): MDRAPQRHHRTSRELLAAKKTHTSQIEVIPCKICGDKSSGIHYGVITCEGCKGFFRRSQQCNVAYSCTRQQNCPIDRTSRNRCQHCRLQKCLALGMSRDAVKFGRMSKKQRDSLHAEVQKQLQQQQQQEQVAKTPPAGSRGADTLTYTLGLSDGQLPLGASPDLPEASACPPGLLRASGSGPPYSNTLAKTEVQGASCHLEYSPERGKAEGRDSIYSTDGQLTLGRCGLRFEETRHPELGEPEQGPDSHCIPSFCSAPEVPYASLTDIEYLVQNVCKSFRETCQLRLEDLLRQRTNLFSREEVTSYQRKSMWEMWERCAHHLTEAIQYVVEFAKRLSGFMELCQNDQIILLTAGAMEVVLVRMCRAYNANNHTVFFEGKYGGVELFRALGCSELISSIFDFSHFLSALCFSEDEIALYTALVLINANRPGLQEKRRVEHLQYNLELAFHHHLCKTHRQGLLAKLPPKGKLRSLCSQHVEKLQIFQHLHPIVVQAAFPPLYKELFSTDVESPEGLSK
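Stably transfected Drosophila Schneider cells are the test system, with ROR gamma fused to Gal4 and luciferase under UAS control; luminescence is read after 20 hr of 700 uM copper sulfate induction at ambient temperature.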
Giardia kill – Giardia lamblia killing | Giardia lamblia trophozoite viability | activity change, % at 7.66 µM, hits read low | actives 0.15% (n = 340,000); in the data active means activity change below about -80%; inconclusive means between about -30% and that limit;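 further: parasites exposed to compound for two days anaerobically before the ATP read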
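Luminescence from cellular ATP indicates surviving trophozoites (100 cells/well) following 48 hrs anaerobic compound treatment at 37 deg C; signal develops 15-30 min at room temperature.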
Each line names hits and unclear results; the compound was inactive in the other large screens. Rows were chosen to be rich in hits. Some 7.6% of all compounds tested hit in one or more screens of this group. Unless noted, the call rests on the fitted dose curve; in most records, active means well fitted curve in the direction sought with a large enough effect; inconclusive means small, poorly fitted or top-dose-only effect, or another doubt; inactive means no such curve, though single readings can be large; an effect the other way counts as inactive or inconclusive.

Cc1ccc(/C=C(\C#N)C(=O)NCC2CCCO2)o1 (configuration not stated)	p53 reactivation inconclusive, ELG1 DNA repair inconclusive
Cc1ccnc(SCC(=O)Nc2sccc2C#N)n1	none
CC(=O)OCCBr	none (no result: p53 reactivation, ELG1 DNA repair, BRCA1 expr up, Giardia kill)
O=C1C2C3C=CC(C3)C2C(=O)N1c1ccc(N2CCN(c3ccccn3)CC2)c([N+](=O)[O-])c1 (configuration not stated)	VP16 counter 4µM, RORgamma inh inconclusive
Nc1ccc(-c2nnn(Cc3ccccc3)n2)cc1	none (no result: p53 reactivation, VP16 counter, ELG1 DNA repair, RORgamma inh)
COc1cc(NC(=O)COC(=O)c2[nH]c(C)c(C(C)=O)c2C)cc(OC)c1	ELG1 DNA repair 7.3µM (no result: VP16 counter, RORgamma inh)
CCOc1ccc(Oc2ccc(S(=O)(=O)N3CCOCC3)cc2NC(=O)CCNC(C)=O)cc1	none (no result: VP16 counter, RORgamma inh)
CC(=O)n1cc(N(C(=O)CCl)c2ccc(Cl)cc2)c2ccccc21	VP16 counter inconclusive, ELG1 DNA repair inconclusive, RORgamma inh inconclusive
CC(C)Cc1nc2oc3c(Cl)ncnc3c2c2c1CCCC2	none
CCN(CC)S(=O)(=O)c1ccc(Cl)c(NC(=S)NC(=O)C2CCCC2)c1	ELG1 DNA repair inconclusive (no result: VP16 counter, RORgamma inh)
O=C1CNC(=S)N1C1CCCCCC1	RORgamma inh 11µM
CCCCC1=NN(C(=O)c2cccnc2)C(O)(C(F)(F)F)C1 (configuration not stated)	VP16 counter inconclusive, RORgamma inh 10µM
O=C(CCl)Nc1cccc(Oc2cnccn2)c1	VP16 counter inconclusive, ELG1 DNA repair inconclusive, RORgamma inh inconclusive
COc1ccc(-n2c3c(cc(C(=O)NC4CCSC4=O)c2=O)C(=O)CC(C)(C)C3)cc1 (configuration not stated)	none
Cc1c(C(=O)NN)[nH]c2ccc([N+](=O)[O-])cc12	VP16 counter inconclusive, RORgamma inh 11µM
COc1ccc(OC)c(NC(=O)c2ccc3nc(-c4ccccc4)c(-c4ccccc4)nc3c2)c1	ELG1 DNA repair 23µM (no result: BRCA1 expr up, Giardia kill)
C=CCN1C(=O)C(Cc2ccc(F)cc2)S/C1=N/N=C/c1ccco1 (configuration not stated)	none
Cc1onc(-c2c(Cl)cccc2Cl)c1C(=O)N(C)Cc1ccccc1	none (no result: p53 reactivation)
O=C(Oc1cccc2cccnc12)c1cccc(-n2cnnn2)c1	ELG1 DNA repair inconclusive
O=C(N/N=C\c1ccc(Cl)cc1)c1sccc1-n1cccc1	RORgamma inh inconclusive
Clc1cccc(Cl)c1C1Nc2cccc3cccc(c23)N1	VP16 counter 4µM, ELG1 DNA repair inconclusive, RORgamma inh 0.71µM
CCn1cc([N+](=O)[O-])c(C(=O)NCc2ccc3c(c2)OCO3)n1	none
CN(Cc1ccccc1)c1nc(CN2CCOCC2)nc2scc(-c3ccccc3)c12	VP16 counter inconclusive, ELG1 DNA repair inconclusive, RORgamma inh 10µM
CC(=O)NC(c1ccc(N(C)C)cc1)c1cc(Cl)c2cccnc2c1O (configuration not stated)	none (no result: p53 reactivation, VP16 counter, ELG1 DNA repair, RORgamma inh, Giardia kill)
CC(C)CNC(=S)NC1CC2CCCC(C1)N2Cc1cccs1 (configuration not stated)	RORgamma inh 11µM
CC(C)c1ccc(NC(=S)NN2CCOCC2)cc1	p53 reactivation inconclusive, VP16 counter inconclusive, ELG1 DNA repair inconclusive, BRCA1 expr up inconclusive, RORgamma inh 8.91µM
CC1(C)CC(=O)C(C=Nc2cccnc2)=C(O)C1	none
O=C(CN(Cc1ccccc1)S(=O)(=O)c1ccccc1)N/N=C/c1ccc2c(c1)OCO2	VP16 counter 0.89µM
Nc1nc(CCl)nc(Nc2cccc3ccccc23)n1	VP16 counter 10µM, ELG1 DNA repair inconclusive, RORgamma inh 11.2µM
O=C(Nc1cccc(C(F)(F)F)c1)Nc1ccc(N2CCCC2)c(S(=O)(=O)Nc2ccccc2Cl)c1	VP16 counter 11.2µM, ELG1 DNA repair inconclusive, RORgamma inh inconclusive
CC(=O)c1ccc(OCC(O)Cn2nnc3ccccc32)cc1 (configuration not stated)	ELG1 DNA repair inconclusive, BRCA1 expr up inconclusive
c1ccc(CCc2nc(-c3ccccc3)no2)cc1	ELG1 DNA repair inconclusive, BRCA1 expr up 13µM
C/C(=N\NC(=S)NCc1ccccc1)c1ccc2ccccc2c1	p53 reactivation inconclusive, VP16 counter 4.47µM, RORgamma inh 2.51µM
CCN(CC(=O)NCCc1ccc(Cl)cc1)Cc1nc2ccccc2c(=O)[nH]1	VP16 counter inconclusive, RORgamma inh 2.2µM
CNC(=S)N=Nc1c(O)[nH]c2ccccc12	VP16 counter inconclusive, ELG1 DNA repair inconclusive, RORgamma inh 3.2µM
CCC(C(=O)Nc1nccs1)(C(F)(F)F)C(F)(F)F	VP16 counter 7.94µM, RORgamma inh 7.08µM
O=C(O)c1ccc(/C=N\Nc2ccccn2)cc1	BRCA1 expr up 2.5µM (no result: p53 reactivation, VP16 counter, ELG1 DNA repair, RORgamma inh)
CCCN(CCC)C(=S)NC(=O)c1ccc(-c2ccccc2)cc1	VP16 counter 0.13µM, RORgamma inh 0.5µM
C[C@@H]1CN([C@@H](C)CO)C(=O)CCCn2nncc2CO[C@@H]1CN(C)S(=O)(=O)c1cccc(F)c1	none (no result: p53 reactivation, VP16 counter, ELG1 DNA repair, RORgamma inh, Giardia kill)
CCc1nc2oc3ccccc3c(=O)c2cc1C(=O)OC	p53 reactivation inconclusive, VP16 counter inconclusive, ELG1 DNA repair inconclusive, BRCA1 expr up 3.16µM, RORgamma inh inconclusive
O=C(CCn1c(=O)oc2ccccc21)N(Cc1ccccc1)c1ccccc1	ELG1 DNA repair inconclusive, RORgamma inh inconclusive
Nc1c(C(=O)Nc2ccc(Cl)c(C(=O)O)c2)sc2nc3c(cc12)CCCC3	ELG1 DNA repair inconclusive, RORgamma inh inconclusive
CCOC(=O)c1sc(NC(=O)CNCc2cccnc2)c(C(=O)OCC)c1C	none
Cc1ccc(-c2nnc(SCC(=O)NC3CCCC3)n2C)cc1	none
CCOC(=O)c1c(NC(=O)CC)sc(C(=O)N2CCCCC2)c1C	none
CCN(CC)S(=O)(=O)c1cc(F)ccc1OC	none
COc1ccccc1OCCOc1ccc(C(=O)c2ccccc2)cc1	RORgamma inh inconclusive
O=C(CCCn1c(=O)oc2ccccc21)N1CCN(c2ccc(F)cc2)CC1	RORgamma inh inconclusive
CN(c1ccccc1)S(=O)(=O)c1ccc(C(=O)Nc2nnc(C3=COCCO3)o2)cc1	VP16 counter 4.5µM, ELG1 DNA repair inconclusive, RORgamma inh 1.1µM
COc1ccc(CNC(=O)c2cccs2)cc1	RORgamma inh inconclusive

From PubChem
